# Reference: ChEMBL document CHEMBL3988442, “University of Dundee, Small-Polar-MMV Screening Library” (2021)
# In all, about 48,000 compounds went through this assay and about 13,000 (27%) showed an effect of 50% or more. This is one part of the list.
# Test system: Wolbachia pipientis
# Assay: Anti-Wolbachia Cell-Based Screen
# Type: functional
# Parameters: scale not given: in the data most compounds retested in dose-response had high values
# Conditions: 5 µM
row,SMILES,Percent Effect [%]
1,Cc1noc(C(C)Nc2ccc3oc(C(C)C)nc3c2)n1 (stereo not given),8.094
2,CC(=O)Nc1nc2c(s1)C1(CCCC1)Nc1ccccc1S2,63.28
3,CN(Cc1ccccc1)C(=O)c1nc(S(C)(=O)=O)n2ccccc12,-0.6664
4,CCCN1CCC(CNC(=O)C2(c3cc(C)cc(C)c3)CCC2)C1 (stereo not given),132
5,O=C(C1CCOCC1)N1C[C@@H]2OCCN(CCN3CCCC3)[C@@H]2C1,-5.298
6,Cn1ccc(CN2CCC(CCc3ccc(O)cc3)CC2)cc1=O,11.88
7,Cc1cc(C)n(CC2CCCN2C(=O)c2c[nH]c3ncccc23)n1 (stereo not given),-7.335
8,COc1cccc(CC(=O)N2CC[C@H]3[C@@H]2CCC(=O)N3C)c1,-18.88
9,c1cnnc(N2CCCC(NCc3ccncc3)C2)c1 (stereo not given),0.6717
10,CCn1cc2c(n1)C(COC)CN(C(=O)COc1ccccc1C)C2 (stereo not given),-8.136
11,COCCNC(=O)CN(C)C(C)c1nc(C)no1 (stereo not given),119.8
12,CCN(CCNCc1cccc(C#N)c1)C1CC1,-10.23
13,O=S(=O)(c1ccccc1)N1CCOCC(Cc2cccnc2)C1 (stereo not given),91.68
14,O=C(Cn1cccn1)N1CCC(Cn2cc(-c3ccsc3)nn2)CC1,4.923
15,CCN(CC)C(=O)c1ccc(COc2ccccc2C#N)o1,-6.305
16,CN1CCN(Cc2cccnc2)C(=O)C12CCN(CC1CCOC1)CC2.O=C(O)C(F)(F)F.O=C(O)C(F)(F)F.O=C(O)C(F)(F)F (stereo not given),-19.27
17,O=C(c1ccnnc1)N1CCO[C@H]2[C@H](Oc3cccnc3)CC[C@@H]21,84
18,CN1CCN(CCCN(C)S(=O)(=O)C2CCCCC2)CC1,-3.997
19,COC(=O)c1ccc(CN(C(C)C)C(C)C)o1.Cl,-10.72
20,O=C(Cn1ccc(=O)[nH]c1=O)NCC1Cc2ccccc2O1 (stereo not given),0.2234
21,COc1cc(F)ccc1C(C(=O)O)N(C)Cc1ccon1 (stereo not given),19.52
22,CN(C(=O)c1cccc(NCC(=O)O)c1)C(C1CC1)C1CC1,109.4
23,COc1ccccc1-n1nc(C(C)C)nc1Cc1nnc(N)s1,123.2

row,SMILES,Percent Effect [%]
1,c1cncc(-c2nc3c(c(NCC4(c5ccncc5)CC4)n2)CCC3)c1,-14.36
2,NC(=O)CSc1nccc(-c2ccc3c(c2)OCO3)n1,94.21
3,CN1CCC(NC(=O)c2cc(Cl)cc(Br)c2O)C1=O (stereo not given),99.64
4,O=C(CCc1ccccn1)N1CCc2cc(Cl)cc(Cl)c2C1,-9.614
5,CCN(CCN1CCOCC1)C(=O)c1cccnc1,-15.37
6,CN(C)c1ncc(-c2ccncc2)c(CCNC(=O)C2CC2)n1,144.3
7,CCC(=O)N1CCN(C(=O)Nc2cccc(N3CCOCC3)c2)CC1,-13.34
8,Cc1ccc(N2CCC3(CC2)CC(OCC(C)C)C3)nn1.O=C(O)C(F)(F)F,-76.25
9,CC(C)(C)OC(=O)NC1(c2noc(-c3ccoc3)n2)CCC1,-12.02
10,Cc1nn(C)cc1C(=O)N1CCCN(C2Cc3ccccc3C2)CC1,-1.892
11,COc1cc(N2CC[C@@H]3O[C@H](C(=O)NCC4CC4)C[C@@H]32)ncn1,97.06
12,COc1ncccc1-c1cc(C(=O)NC2CC2)ccn1,1.183
13,CN(Cc1cn2c(n1)CN(C(=O)C1CCOCC1)CC2)Cc1ccco1,-9.912
14,O=C(Nc1cnn(CCN2CCOCC2)c1)c1ccccc1O,-9.189
15,COCC(=O)N1CCC(c2cc(N(C)C)cc(C)n2)CC1,144.6
16,CCOc1ccnc(NCc2nc(C)cc(C(F)(F)F)n2)n1,-1.038
17,Cc1nc(C)c2c(n1)CCN(Cc1ccsc1)CC2,5.852
18,Cc1cccc(CN2CCCC(O)(CNCc3ncccc3C)C2=O)c1 (stereo not given),4.315
19,CN(CCNC(=O)N1CCN(Cc2ccon2)CC1)C1CCCC1,-5.523
20,CO[C@H]1C[C@@H](O)C12CCN(C(=O)c1cccc(CCC(C)(C)O)c1)CC2,-1.029
21,Cc1occc1C(=O)Nc1cc(N2CCNC2=O)ccc1Cl,-16.86
22,Cc1ccc(O)c(C(=O)N2CCOCC2c2c(C)nn(C)c2C)c1 (stereo not given),110.1
23,CC(C)(C)c1cnc(CN2CCC(c3ccnn3CCO)CC2)o1,-7.147

row,SMILES,Percent Effect [%]
1,Cc1nc(C(=O)N(Cc2c(C)nn(C)c2C)C(C)C)cs1,0.2586
2,Cc1ncc(CNC(=O)CCc2cccc(F)c2)c(C2CCCN2C)n1 (stereo not given),2.906
3,CN(c1cccnc1N1CCCC1)S(=O)(=O)c1cnn(C)c1,8.889
4,CS(=O)(=O)N1CCC(C(=O)Nc2nnc(C(F)(F)F)[nH]2)CC1,11.43
5,COCC(=O)N1CC[C@@H]2CN(Cc3cccnc3)S(=O)(=O)[C@@H]2CC1,104.6
6,FC1(F)CCN(Cc2ccccn2)CC12CCN(c1cnccn1)C2.O=C(O)C(F)(F)F.O=C(O)C(F)(F)F.O=C(O)C(F)(F)F (stereo not given),108
7,CCS(=O)(=O)N1C[C@@H](c2ccccc2)[C@@]2(CCNC2=O)C1,107.9
8,COc1cccc(N2CC3(CCN(c4ccc(C)nn4)C3)CC2=O)c1 (stereo not given),3.863
9,Cc1ncsc1C(=O)NC1CCN(CC(=O)NCc2ccccc2)CC1,0.6366
10,COc1ccc(CNCc2ccc(N3CCCCC3)nc2)cc1OC,5.038
11,O=C(c1c[nH]c2ncccc12)N1CCC(COc2ccccc2)CC1,-0.9312
12,CN(C)C1CCCN(C(=O)NCCNC(=O)C2CCCC2)C1 (stereo not given),2.147
13,CCS(=O)(=O)N1Cc2nnn(C)c2C(COCCN(C)C)C1.O=C(O)C(F)(F)F (stereo not given),7.645
14,CCN1CCCC1CN(Cc1ccon1)CC1CCN(CCOC)CC1 (stereo not given),1.475
15,CS(=O)(=O)NCc1cncc2c1CCN(C(=O)c1cccnc1)C2.Cl.Cl,94.15
16,CC(C)c1n[nH]c(C2CN(C(=O)c3cc(C4CC4)on3)CCO2)n1 (stereo not given),113.9
17,CCOc1ccc(C(=O)Nc2c(C)nc3scc(C)n3c2=O)cc1,-3.66
18,Cc1ccc([C@@H]2CN(S(=O)(=O)N(C)C)C[C@H]2N(C)C)cc1,0.6697
19,CCOCCN1CCC(c2cncc(C)n2)CC1,133
20,COCCN1CCN(CC(=O)NC2(C#N)CCCC2)CC1C (stereo not given),16.28
21,CNC(=O)CCN1CCN(C(C)c2ccc(Cl)cc2)CC1 (stereo not given),7.005
22,CC(C)CN1C(=O)C2(CCN(Cc3nccs3)C2)c2ccccc21.O=C(O)C(F)(F)F (stereo not given),21.56
23,Oc1cccc(CNCCC2CCCO2)c1 (stereo not given),17.11

row,SMILES,Percent Effect [%]
1,Cc1ccccc1CN1CCNC(=O)C1CC(=O)NCC1CCCCC1 (stereo not given),13.06
2,Cn1nccc1CNC(=O)NC1CCN(c2ncccc2Cl)C1 (stereo not given),-9.354
3,CC(C)NC(=O)CN(C)C(=O)c1c(Br)c2ccccc2n1C,-8.15
4,Cc1nn(C)c(Cl)c1C1CCCN1c1ncnc2c1CCC2 (stereo not given),16.41
5,CCCc1nnc(NC(=O)NC2CCOc3ccccc32)s1 (stereo not given),-4.049
6,CCOc1ccc(C#N)cc1NCC(=O)NC(=O)Nc1ccccc1,91.19
7,CC1CN(Cc2ccccc2Cn2cccn2)CCN1C (stereo not given),-6.674
8,CCN(CC(=O)NCCc1nc(C)no1)Cc1ccc(Cl)cc1,-3.181
9,CN1CCN2CCN(Cc3cnc(NCc4ccccc4)nc3)CC2C1 (stereo not given),2.574
10,Cc1cnccc1NCCn1ccnc1C1CCOC1 (stereo not given),-4.825
11,CC(=O)NC(C)CC(=O)NCc1cccnc1Oc1ccccc1C (stereo not given),-2.321
12,Cc1ccc(C)c(C(NC(=O)C2CC2)c2cccnc2)c1 (stereo not given),-2.241
13,O=C(c1ccc2c(c1)CCCC2)N1CCCC(n2cncn2)C1 (stereo not given),100.2
14,COCCNC(=O)Nc1ccc(C(=O)N2CCSCC2)cc1C,-68.32
15,O=c1c(CN2CCCCCC2)coc(O)c1CN1CCOCC1,99.75
16,O=C(COc1ccccc1Cl)N1CCCC(n2ccnc2)C1 (stereo not given),92.71
17,Nc1ncccc1C(=O)NCc1ccc(Br)cc1,135.9
18,COc1cccc(C(O)CN2CCN(c3cccc(C)c3)CC2)c1 (stereo not given),140.6
19,O=C(O)c1ccnc(SCc2ccccc2)c1,93.4
20,COCC[C@]1(O)CCN(c2ncc(Cl)cc2F)C[C@H]1C,-5.057
21,CC(C)NC(=O)Nc1ccc(-c2nc3c([nH]2)CCNC3)cc1,8.53
22,CCN1CCN(C2CCN(CCOc3ccc(F)cc3)CC2)C1=O,105.5
23,O=C(CN1CCCCC1)NCc1cccnc1-n1cnc2ccccc21,-3.687

row,SMILES,Percent Effect [%]
1,O=C(CCCc1ccc(F)cc1)N1C[C@@H](CN2CCOCC2)[C@@H](CO)C1,-13.37
2,COc1c(F)cc(-c2cn(CCn3c(C)cc(C)nc3=O)nn2)cc1Cl,-4.684
3,Cc1oncc1NS(=O)(=O)c1c[nH]c2ncccc12,-22.29
4,CC(Cc1cn(CCc2nnn[nH]2)nn1)c1ccccc1 (stereo not given),103.4
5,CCc1nc(NS(=O)(=O)c2cc(C)ccc2F)no1,7.249
6,CN(CC1(O)CCCN(CCC2CCCCC2)C1=O)C1CCOCC1 (stereo not given),-1.971
7,CCCNC(=O)Cn1nc(C)c2cnn(C(C)(C)C)c2c1=O,7.954
8,COc1ccc(C(=O)N2CCC(Oc3cccc(C)c3)(C(=O)O)CC2)o1,-1.031
9,CSc1ccc(C(CC(=O)O)NC(=O)c2cc(C)on2)cc1 (stereo not given),6.189
10,COCCOc1ccc(C(=O)N[C@@H]2CNCCC[C@H]2O)cc1,-1.711
11,O=C(C1CCCO1)N1CC[C@@H]2CN(Cc3ccccc3)S(=O)(=O)[C@@H]2CC1 (stereo not given in full),-10.05
12,O=C(c1ccncc1)N1CCC(O)(Cn2ccc3ccncc32)CC1,-4.152
13,CN(Cc1ccc(Cl)s1)C(=O)c1cccc(OCC(N)=O)c1,-4.963
14,COc1cccc2c1OCC(NCc1cnn(-c3ccccc3F)c1)C2 (stereo not given),-11.75
15,COc1ccc(Nc2ncccc2C#N)cc1N1CCCC1=O,9.755
16,CC(C)S(=O)(=O)Cc1cccc(NC(=O)c2ccc[nH]2)c1,19.64
17,N#Cc1ccccc1N1CCCN(C(=O)CCc2nccs2)CC1,6.343
18,CCCn1cnnc1CN(C)C(=O)CCC(=O)Nc1cc(C)ccc1F,-24.09
19,Cc1cn[nH]c1C1COCCN1Cc1cscn1 (stereo not given),126.8
20,O=C(CCc1nccs1)N1CCCC(N2CCNC2=O)C1 (stereo not given),-19.11
21,CCc1nc(C)ncc1C(=O)N1CCN(CC)c2ccccc21,-9.426
22,Cc1ccnc(C2CN(Cc3ccc(-c4ccccc4C(=O)O)o3)C2)n1,103.2
23,Cn1ccc(C(=O)N2CCC3(CCC(=O)N(C4CCCC4)C3)CC2)n1,5.203
